From PubChem BioAssay (NCI) come the findings set out here.

Some test systems named below: NCI-H23 lung; NCI-H226 lung; NCI-H322M lung; HOP-62 NSCLC; NCI-H460 lung; HOP-92 NSCLC; NCI-H522 lung; A549/ATCC NSCLC; 786-0 renal; COLO 205 colon; DU-145 prostate; K-562 leukemia; MALME-3M melanoma; MDA-MB-231 breast; RXF 393 renal; SF-268 CNS; SF-295 CNS; SF-539 CNS; UACC-257 melanoma; M14 melanoma.
Common to all, as to assay: NCI-60 one-dose screen, 48 h (100 = growth as untreated, 0 = no growth, -100 = all killed)
Common to all, as to details: 10 µM unless noted

Compounds without any hit were thinned out: in the full panel of roughly 83,000, 20% have a hit.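 96-well plates, one dose, 48 hours. Percent growth reported; active if below 10.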 Unmarked numbers belong to inactive results. Calls of active or inactive are those of the source.

As to `O=c1[nH]c2ccccc2n1C1CCN(CCOc2ccccc2)CC1`, the growth was 93% with NCI-H23 lung; 78.9% in the experiment with NCI-H226 lung; 98.8% in the experiment with NCI-H322M lung; 96.7% in the experiment with HOP-62 NSCLC; 94% in the experiment with NCI-H460 lung; 37.1% with HOP-92 NSCLC. The growth in the experiment on NCI-H522 lung was 76.3%; with A549/ATCC NSCLC it was -22.6% (active); in the experiment on 786-0 renal it was 100%; with COLO 205 colon, 94.3%; with DU-145 prostate, 73.4%; with K-562 leukemia it was 11.4%. The growth is 99.9% in the experiment on MALME-3M melanoma; 91.3% in the experiment with MDA-MB-231 breast; 28% in the experiment with RXF 393 renal; 92.8% with SF-268 CNS; 76.9% in the experiment on SF-295 CNS; 106% in the experiment on SF-539 CNS. Also, the growth with UACC-257 melanoma was 95.1%; in the experiment on M14 melanoma, 97%.
On to `O=C1c2cccc(NCCN=Cc3cc([N+](=O)[O-])ccc3O)c2C(=O)c2c(NCCN=Cc3cc([N+](=O)[O-])ccc3O)cccc21`, for which the growth is 75% in the experiment with NCI-H23 lung; 77% in the experiment on NCI-H226 lung; 77% with NCI-H322M lung; 55.4% with HOP-62 NSCLC; 53.4% in the experiment on NCI-H460 lung; 62.4% in the experiment with HOP-92 NSCLC. Moreover, the growth with NCI-H522 lung was 45%; in the experiment with A549/ATCC NSCLC it was 84.6%; with 786-0 renal, 82.6%; with COLO 205 colon, 55.9%; in the experiment with DU-145 prostate it was 67%; in the experiment with K-562 leukemia, 28.6%. Besides, the growth was 85.1% in the experiment on MALME-3M melanoma; 58.9% with MDA-MB-231 breast; 74.5% in the experiment on RXF 393 renal; 40% with SF-268 CNS; 73% in the experiment on SF-295 CNS; 70.8% with SF-539 CNS. Further, the growth in the experiment with UACC-257 melanoma is 104%; in the experiment on M14 melanoma, 102%.
For the compound `CN1CCN(C(=O)c2c3c(n4ccccc24)C(=O)c2ncccc2C3=O)CC1`, the growth in the experiment on NCI-H23 lung is 26.8%; in the experiment with NCI-H226 lung, 69.5%; in the experiment on NCI-H322M lung, 47.2%; with HOP-62 NSCLC, 27.3%; in the experiment on NCI-H460 lung, 16.4%; with HOP-92 NSCLC, 85.4%. Besides, the growth in the experiment on NCI-H522 lung is 51.7%; in the experiment on A549/ATCC NSCLC, 51.3%; with 786-0 renal it was 56.3%; with COLO 205 colon, 78.2%; in the experiment on DU-145 prostate it was 56.8%; in the experiment with K-562 leukemia it was 54.1%. The growth is 72.1% with MALME-3M melanoma; 79.5% in the experiment with MDA-MB-231 breast; 60.8% in the experiment on RXF 393 renal; 52.9% with SF-268 CNS; 73.5% in the experiment on SF-295 CNS; 58% in the experiment with SF-539 CNS. Further, the growth in the experiment with UACC-257 melanoma is 97.7%; in the experiment with M14 melanoma, 49%.
For the compound `O=c1ssc(Cl)c1-c1ccccc1`, the growth is 99.5% in the experiment on NCI-H23 lung; 99.1% in the experiment with NCI-H226 lung; 105% in the experiment with NCI-H322M lung; 98.1% with HOP-62 NSCLC; 99% in the experiment with NCI-H460 lung; 72.5% in the experiment with HOP-92 NSCLC. Besides, the growth in the experiment on NCI-H522 lung is 112%; in the experiment on A549/ATCC NSCLC, 106%; in the experiment with 786-0 renal, 107%; in the experiment on COLO 205 colon it was 85.1%; in the experiment with DU-145 prostate it was 113%; with K-562 leukemia, 102%. In addition, the growth in the experiment on MALME-3M melanoma is 100%; in the experiment with MDA-MB-231 breast, 97%; with RXF 393 renal, 86.7%; in the experiment on SF-268 CNS, 134%; in the experiment on SF-295 CNS it was 102%; in the experiment with SF-539 CNS, 90.7%. The growth with UACC-257 melanoma was 91.3%; with M14 melanoma, 96.7%.
Take `CC/C=C\C/C=C\C[C@H](O)C/C=C1/C(=O)C=C[C@@H]1C/C=C\CCCC(=O)O`: the growth is 61.8% in the experiment with NCI-H23 lung; 59.6% in the experiment on NCI-H226 lung; 53.4% in the experiment on NCI-H322M lung; 62.8% with HOP-62 NSCLC; 31.8% with NCI-H460 lung; 87.3% in the experiment with HOP-92 NSCLC. Also, the growth in the experiment on NCI-H522 lung was -22.8% (active); in the experiment with A549/ATCC NSCLC, 57.3%; in the experiment with 786-0 renal it was -38.7% (active); in the experiment on COLO 205 colon, 27%; in the experiment on DU-145 prostate it was 35.4%; with K-562 leukemia, 10.5%. Besides, the growth in the experiment with MALME-3M melanoma is 47%; in the experiment with MDA-MB-231 breast, 25.6%; in the experiment with RXF 393 renal it was 68.5%; with SF-268 CNS, 53.9%; with SF-295 CNS it was 86.2%; in the experiment on SF-539 CNS it was 32.7%. Besides, the growth in the experiment on UACC-257 melanoma was 31.3%; in the experiment with M14 melanoma, 14.3%.
As for `CCCCCCCCCCCCCCCCCCOc1ccccc1CC(=O)OCCC[N+](C)(C)C`, the growth with NCI-H23 lung was 46.4%; with NCI-H226 lung, 78%; in the experiment with NCI-H322M lung it was 84.3%; in the experiment on HOP-62 NSCLC it was 67.1%; with NCI-H460 lung, 80.1%; in the experiment with HOP-92 NSCLC, 39.6%. For the same compound, the growth was 36.3% in the experiment with NCI-H522 lung; 54.2% in the experiment with A549/ATCC NSCLC; 50.7% in the experiment with 786-0 renal; 16.7% in the experiment with COLO 205 colon; 60.5% in the experiment on DU-145 prostate; 37.4% in the experiment on K-562 leukemia. The growth in the experiment on MALME-3M melanoma is 52.7%; with MDA-MB-231 breast, 45.9%; in the experiment with RXF 393 renal it was -18.2% (active); in the experiment with SF-268 CNS it was 53.2%; in the experiment on SF-295 CNS it was 75.4%; with SF-539 CNS it was 52.1%. For the same compound, the figures for the growth with UACC-257 melanoma and in the experiment with M14 melanoma were 84.7% and 46.3%, respectively.
With `O=C(Nc1cccc2c(O)c(N=Nc3ccc(S(=O)(=O)Nc4nccs4)cc3)cc(N=Nc3ccc(S(=O)(=O)Nc4nccs4)cc3)c12)C(Cl)Cl`, the growth in the experiment on NCI-H23 lung was 103%; in the experiment on NCI-H226 lung, 98.8%; with NCI-H322M lung, 89.7%; in the experiment with HOP-62 NSCLC it was 96.8%; in the experiment on NCI-H460 lung, 73.4%; in the experiment on HOP-92 NSCLC, 24.7%. The growth in the experiment with NCI-H522 lung was -42.5% (active); in the experiment with A549/ATCC NSCLC it was 92.2%; with 786-0 renal, 103%; in the experiment on COLO 205 colon, 99%; in the experiment on DU-145 prostate, 33.8%; in the experiment with K-562 leukemia it was 143%. The growth with MALME-3M melanoma is 138%; with MDA-MB-231 breast, 92.3%; in the experiment on RXF 393 renal it was 71.2%; in the experiment with SF-268 CNS it was 66.2%; with SF-295 CNS, 78.2%; in the experiment on SF-539 CNS, 86.6%. Further, the growth in the experiment on UACC-257 melanoma was 80.6%; in the experiment with M14 melanoma it was 110%.
As to `CC(C)(C)n1cc(-c2ccnc(NCCCNS(=O)(=O)c3ccccc3)c2)c(-c2ccccc2)n1`, the growth is 76.9% in the experiment with NCI-H23 lung; 82.5% with NCI-H226 lung; 88.9% in the experiment on NCI-H322M lung; 90.7% in the experiment on HOP-62 NSCLC; 78.9% in the experiment with NCI-H460 lung; 24.5% in the experiment with HOP-92 NSCLC. The growth in the experiment with NCI-H522 lung was 74.6%; in the experiment with A549/ATCC NSCLC it was 63.5%; in the experiment with 786-0 renal, 56.4%; in the experiment on COLO 205 colon it was 57.4%; with DU-145 prostate, 83.7%; in the experiment on K-562 leukemia it was 21.2%. The growth in the experiment on MALME-3M melanoma was 82.7%; with MDA-MB-231 breast it was 72%; in the experiment on RXF 393 renal it was 62%; with SF-268 CNS, 93.1%; in the experiment on SF-295 CNS it was 63.2%; in the experiment with SF-539 CNS, 66.4%. For the same compound, the results for the growth with UACC-257 melanoma and with M14 melanoma were 77.9% and 67.1%, respectively.
